This note sets out measurements from the supplement of paper PMC10338343.

± gives the standard deviation.

The subject of experiment [1] is MILI (PIWIL2) piRISC loaded with L1MC piRNA (26 nt). The experiment can be described thus: pre-steady-state target cleavage rate (min^-1); guide: L1MC piRNA 5'p-UAACUAAAUACUAUGCAAGCUGUAGG; higher = faster piRNA-guided slicing of the target. In a few lines: (§1)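 A transcribed, DNA-blocked target RNA library (0.1 nM) and 1 nM active affinity-purified piRISC bearing one synthetic guide were incubated in HEPES–potassium acetate buffer at 33 °C for 0–8 or 0–960 min, either with or without 500 nM GTSF1 partner protein. Uncleaved targets were sequenced, normalised to depth and to weakly complementary targets, and pooled over three trials, with k3 capped at 0.0001 min^-1. The pre-steady-state cleavage rate was derived with a burst-and-steady-state fit.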

The subject of experiment [2] is EfPiwi piRISC loaded with L1MC piRNA (26 nt). The experiment can be described thus: pre-steady-state target cleavage rate (min^-1); auxiliary factor: 500 nM Ephydatia muelleri Gtsf1; guide: L1MC piRNA 5'p-UAACUAAAUACUAUGCAAGCUGUAGG; MIWI and MILI are mouse PIWI proteins and EfPiwi is from a freshwater sponge; tags in brackets are library labels; higher = faster piRNA-guided slicing of the target. The procedure, abridged:
as §1

Setting [3] is: auxiliary factor: 500 nM mouse GTSF1.
[4] abbreviates: auxiliary factor: none (no GTSF1).

For the sequence UCCUCGUACAGCUUGGAUAGUAUUUAGUUA, the results for the “pre-steady-state target cleavage rate” value in experiment [1] (setting [3]), in experiment [1] (setting [4]) and in experiment [2] were 0.265 ± 0.012, 0.00962 ± 0.0023 and 0.0441 ± 0.0092, respectively.
UCCUGCUACAGCUAGCAUACUAUUUAGUUA: the “pre-steady-state target cleavage rate” value came to 0.112 ± 0.018 in experiment [1] (setting [3]), 0.0037 ± 0.0024 in experiment [1] (setting [4]) and 0.0063 ± 0.0019 in experiment [2].
In the same order, the values of UCCUCCCACAGCUUGCAUAGUAUUUAGUUA are 0.296 ± 0.015, 0.00691 ± 0.0024 and 0.128 ± 0.029.
In the same order, the values of UCCUCCUACGAGCUUGCAUAGUAUUUAGUUA are 0.163 ± 0.018, 0.00585 ± 0.0022 and 0.0144 ± 0.0051.
As for UCCUGGAACACGCUUGCAUAGUAUUUAGUUA, the entries for the “pre-steady-state target cleavage rate” value in experiment [1] (setting [3]), in experiment [1] (setting [4]) and in experiment [2] were 0.249 ± 0.025, 0.0151 ± 0.0044 and 0.0331 ± 0.011, respectively.
Take UCCUGGAUGAGCUUGCAUAGUAUUUACGUUA: the “pre-steady-state target cleavage rate” value amounted to 0.189 ± 0.031 in experiment [1] (setting [3]), 0.00682 ± 0.0032 in experiment [1] (setting [4]) and 0.00466 ± 0.0026 in experiment [2].
As to UCCUGGAAGAGCUUGCAUAGUAUUUAGAUA, the “pre-steady-state target cleavage rate” value in experiment [1] (setting [3]) stood at 0.182 ± 0.034; in experiment [1] (setting [4]) it was 0.00463 ± 0.0025; in experiment [2] it was 0.00519 ± 0.0023.
In the same order, the values of UCCUCCUACAGCUAGCAUAGUAAUUAGUUA are 0.159 ± 0.022, 0.00372 ± 0.0022 and 0.00535 ± 0.002.
As for UCCUGGAUGAGCGUGCAUAGUAUUUAGUUA, the “pre-steady-state target cleavage rate” value was 0.186 ± 0.018 in experiment [1] (setting [3]), 0.0113 ± 0.003 in experiment [1] (setting [4]) and 0.0239 ± 0.0062 in experiment [2].
In the case of UCCUGGAUGAGCUUGCAUAGUAUUUUGUUA, the “pre-steady-state target cleavage rate” value in experiment [1] (setting [3]) was found to be 0.204 ± 0.04; in experiment [1] (setting [4]) it was 0.00454 ± 0.0024; in experiment [2], 0.00491 ± 0.0017.
As to UCCUGGAACAGCCUGCAUAGUAUUUAGUUA, the “pre-steady-state target cleavage rate” value in experiment [1] (setting [3]) was determined as 0.247 ± 0.012; in experiment [1] (setting [4]), 0.00896 ± 0.0029; in experiment [2], 0.0144 ± 0.0045.
As to UCCUGGAACUGCUUGCUUAGUAUUUAGUUA, the “pre-steady-state target cleavage rate” value in experiment [1] (setting [3]) was 0.206 ± 0.019; in experiment [1] (setting [4]), 0.0116 ± 0.0026; in experiment [2], 0.00646 ± 0.0033.
In the same order, the values of UCCUCCUACAGCUUGCAUAGUAAUUUGUUA are 0.111 ± 0.021, 0.00269 ± 0.0026 and 0.00652 ± 0.0028.
As to UCCUGCUACUAGCUUGCAUAGUAUUUAGUUA, the “pre-steady-state target cleavage rate” value in experiment [1] (setting [3]) is 0.176 ± 0.022; in experiment [1] (setting [4]), 0.0074 ± 0.0023; in experiment [2], 0.00699 ± 0.0025.
UCCUGGUACAGCUAGCAAAGUAUUUAGUUA: the figures for the “pre-steady-state target cleavage rate” value in experiment [1] (setting [3]), in experiment [1] (setting [4]) and in experiment [2] were 0.102 ± 0.013, 0.0127 ± 0.0033 and 0.00688 ± 0.0029, respectively.
For UCCUGCUACAGCUUGCAUAGUACUUUAGUUA, the results for the “pre-steady-state target cleavage rate” value in experiment [1] (setting [3]), in experiment [1] (setting [4]) and in experiment [2] were 0.194 ± 0.025, 0.00825 ± 0.0022 and 0.00465 ± 0.0015, respectively.
UCCUGGAUCAGCAUGCAUAGUUUUUAGUUA: the figures for the “pre-steady-state target cleavage rate” value in experiment [1] (setting [3]), in experiment [1] (setting [4]) and in experiment [2] were 0.0257 ± 0.0092, 0.00668 ± 0.0023 and 0.00291 ± 0.0027, respectively.
For the sequence UCCUGCAACAGCUAGCAUAGUAUUUAGUUA, the “pre-steady-state target cleavage rate” value in experiment [1] (setting [3]) stood at 0.289 ± 0.02; in experiment [1] (setting [4]), 0.0104 ± 0.0028; in experiment [2], 0.0145 ± 0.004.
In the same order, the values of UCCUGCUACAGCUAUGCAUAGUAUUUAGUUA are 0.257 ± 0.022, 0.0069 ± 0.0021 and 0.012 ± 0.0044.
In the same order, the values of UCCUGGAUGAGCUAGCAUAGUAUUUAGUUA are 0.2 ± 0.018, 0.00679 ± 0.0019 and 0.00597 ± 0.002.
In the same order, the values of UCCUGGUUCAGCUUGCAUAGUAUUAAGUUA are 0.186 ± 0.029, 0.00855 ± 0.0027 and 0.00579 ± 0.0021.
As to UCCUGGAACAGCAUGCUUAGUAUUUAGUUA, the “pre-steady-state target cleavage rate” value in experiment [1] (setting [3]) was 0.217 ± 0.019; in experiment [1] (setting [4]), 0.005 ± 0.0026; in experiment [2], 0.00591 ± 0.0025.
Turning to UCCUGGAUGAGCUUGCAUAGUAUCUAGUUA, the “pre-steady-state target cleavage rate” value was 0.131 ± 0.019 in experiment [1] (setting [3]), 0.00451 ± 0.0026 in experiment [1] (setting [4]) and 0.00844 ± 0.003 in experiment [2].
In the same order, the values of UCCUGCUACAGCUUGCAUAGUAUUCAGUUA are 0.244 ± 0.038, 0.00294 ± 0.0021 and 0.00508 ± 0.0017.
Regarding UCCUGCUACACCUUGCAUAGUAUUUAGUUA, the “pre-steady-state target cleavage rate” value was 0.214 ± 0.018 in experiment [1] (setting [3]), 0.0087 ± 0.0022 in experiment [1] (setting [4]) and 0.0124 ± 0.0048 in experiment [2].
